Test results reported in PubChem BioAssay (Tox21).
Calls of active or inactive are those of the source. Calls come from the whole dose curve; as a rule, active = well fitted curve in the direction sought with a large enough effect in the repeat runs; inconclusive = weak or mixed curves; inactive = flat fitted curve, though single readings scatter.

assay: qHTS assay to test for compound auto fluorescence at 460 nm (blue) in HEK293 cells (AID 720678); settings: blue autofluorescence 405/460 nm; series mostly up to 46 µM
Text: National Center for Advancing Translational Sciences [NCATS]
NIH Chemical Genomics Center [NCGC]
U.S. Environmental Protection Agency [EPA]
National Institutes of Environmental Health Sciences [NIEHS]
National Toxicology Program [NTP]
U.S. Food and Drug Administration [FDA]
Compound auto fluorescence often interferes with screening of the compound library against various biological targets and signaling pathways. Some of these compounds may have fluorophoric properties. Such properties may interfere with the assay outputs resulting in false positives and/or negatives. To decrease such complications and ensure the compound activities are relevant in terms of biological response, the Tox21 10K compound library was screened for auto fluorescence.
From the fluorophores used as reporter signals in our screening assays, the auto fluorescence equivalencies of compounds against three fluorophores have been evaluated: Triamterene, Fluorescein and Rose Bengal sodium for blue, green and red fluorescence, respectively. The fluorescence intensities were measured using Excitation/Emission wavelengths at 405/460nm, 485/535nm and 540/590nm for blue, green and red labels, respectively. This assay includes the blue fluorescence data.
Tox21 Assay Protocol Summary:
2,000 HEK293 cells in 5 uL of culture medium containing 10% dialyzed FBS per well were dispensed into black wall/clear bottom 1536-well plates using a Multidrop Combi Dispenser (Thermo Scientific). The assay plates were incubated for 4-5 hr at 37C to allow cell attachment to the well bottom, followed by the transfer of 23 nL compound or DMSO vehicle by a pintool work station (Kalypsys, San Diego, CA). After the assay plates were incubated overnight at 37C and 5% CO2, fluorescence intensities in the assay plates were measured by an Envision (PerkinElmer, Shelton, CT) plate reader using three labels for measuring blue, green and red fluorescence at […] 460, 535 and 590nm respectively.

Structure (SMILES)	outcome
CCC(=O)O[C@H]1[C@@H](N2CCCCC2)C[C@H]2[C@@H]3CC[C@H]4C[C@H](OC(C)=O)[C@@H](N5CCCCC5)C[C@]4(C)[C@H]3CC[C@@]21C	inactive
Clc1ccc([C@@H]2C[C@H]3CC[C@@H]2N3)cn1	inactive
CC[C@@H](O)C(C[C@@H](C)N(C)C)(c1ccccc1)c1ccccc1	inactive
CN1C2CCC1CC(OC(c1ccccc1)c1ccc(Cl)cc1)C2 (stereo unspecified)	inactive
CCC(=O)O[C@](Cc1ccccc1)(c1ccccc1)[C@H](C)CN(C)C	inactive
Cc1ccc2c(c1)[C@]13CCCC[C@@H]1[C@H](C2)N(C)CC3	inactive
COc1cc(C[C@H](C)N)c(OC)cc1Br	inactive
C[C@]12CC[C@H]3[C@@H](CCC4=CC(=O)CC[C@@]43C)[C@@H]1CC[C@@H]2OC(=O)CCc1ccccc1	inactive
C#C[C@]1(OC(=O)CCCCCC)CC[C@H]2[C@@H]3CCC4=CC(=O)CC[C@@H]4[C@H]3CC[C@@]21C	inactive
CN1CCN=C(c2ccccc2)c2cc(Cl)ccc21	inactive
CC(=O)O[C@H]1C[C@H](O[C@H]2[C@@H](O)C[C@H](O[C@H]3[C@@H](O)C[C@H](OC4CC[C@@]5(C)C(CC[C@@H]6[C@@H]5CC[C@]5(C)[C@@H](C7=CC(=O)OC7)[C@@H](O)C[C@]65O)C4)O[C@@H]3C)O[C@@H]2C)O[C@H](C)[C@H]1O[C@@H]1O[C@H](CO)[C@@H](O)[C@H](O)[C@H]1O (stereo partly specified)	inactive
